Compound activity deposited in PubChem BioAssay by National Center for Advancing Translational Sciences (NCATS).
Pf growth 96h: inhibits malaria parasite growth, 96 h; P. falciparum luciferase reporter growth, 96 h; Potency, µM (series often up to 28.7 µM), hits mostly inhibitors; actives 6.9% (n = 320,000); active = well fitted inhibition curve with a large enough effect; inconclusive = small, poorly fitted or top-dose-only effect, or another doubt; inactive = no such curve, though single readings can be large or run the other way
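Two parasite generations (96 h, 37 C, 5% CO2) of compound exposure in infected erythrocytes (0.05% parasitemia, 2% hematocrit). Luciferase-reporter P. falciparum; decreased luminescence indicates inhibited growth, aimed at apicoplast-acting delayed death.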
Cycloheximide cs: affects cycloheximide protein synthesis inhibition readout, counter-screen; cell reporter, cycloheximide protein synthesis inhibition counterscreen; actives 12% (n = 300,000); max response, %; AID 2314; in the data active = max response mostly above about 13%, no sharp cut-off; inactive = mostly below about 14%; also: read at 38.3 µM for the half of the compounds with a filed dose
Shiga inhibitor: blocks Shiga toxin action in Vero cells; AID 2315; Vero cells, Shiga toxin protein synthesis inhibition reporter; inhibition, % at 38.7 µM; actives 9.2% (n = 290,000); in the data active = inhibition mostly above about 28%, no sharp cut-off; inactive = mostly below about 43%
Pf growth 48h: P. falciparum growth inhibition at 48 hours (one generation); Potency, µM (series often up to 28.7 µM), most hits filed as inhibitors; AID 504832; P. falciparum luciferase growth in erythrocytes, 48 h; actives 5.9% (n = 310,000); active = well fitted inhibition curve with a large enough effect; inconclusive = small, poorly fitted or top-dose-only effect, or another doubt; inactive = no such curve, though single readings can be large or run the other way
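Luminescence readout; reporter = integrated firefly luciferase in P. falciparum. RBC culture at 2% hematocrit, 0.1% parasitemia final, 37 C/5% CO2; decreased signal taken as growth inhibition.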
SARS PLpro yeast: SARS-CoV PLP inhibition in yeast; S. cerevisiae expressing SARS-CoV PLpro, growth rescue; Potency, µM (top dose mostly 32.9 µM), hits mostly activators; actives 0.19% (n = 330,000); also: nearly all actives have a fitted effect of over 55% in size
NS1 function inh: inhibitors of influenza NS1 protein function | Potency, µM (top dose mostly 46.1 µM) | actives 0.4% (n = 270,000); also: actives are rising curves; nearly all actives have a fitted effect of over 50% in size
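Compounds were scored for reversing the slow growth caused by influenza A NS1 in S. cerevisiae, measured by optical density at 600 nm. Assay medium contained 2% galactose at pH 6.0; NS1-free yeast of the same strain were the positive control.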
Of the large screens only hits and unclear results are named; the others gave an inactive call. An excerpt weighted towards active compounds, which were near 21% of everything screened. Unless noted, calls follow the shape of the full dose curve.

Cc1ccc(S(=O)(=O)N(C)c2ccc(C(=O)NCCc3ccccc3)cc2)cc1	Pf growth 96h 10.4µM, Cycloheximide cs 32.4, Shiga inhibitor 62.0, Pf growth 48h inconclusive
Cc1ccc(/C=C/C(=O)OCn2nnc3ccccc3c2=O)o1	none
CCCNC(C)C(=O)Nc1c(C)csc1C(=O)OC (stereo unspecified)	none (no result: Cycloheximide cs, Shiga inhibitor, SARS PLpro yeast, NS1 function inh)
CCN(CC)C(=O)Oc1ccc(Br)c2ccccc12	Pf growth 96h inconclusive
Cc1ccnn1CCC(=O)O	NS1 function inh inconclusive
COCC(=O)N(C)c1nnc(-c2cnc(C)cn2)s1	Cycloheximide cs 24
CCc1cc2c(SCC(=O)c3ccccc3)ncnc2s1	Pf growth 96h inconclusive, Cycloheximide cs 45, Shiga inhibitor 73
Cc1ccc(C(=O)N/N=c2\sc3ccccc3n2C)cc1	Cycloheximide cs 20
CCN(Cc1ccccc1)C(=O)c1ccc(CNS(=O)(=O)c2ccc(C)cc2)cc1	Pf growth 48h inconclusive
CC(C)c1ccc(/C=N/NC(=O)c2ccc(-n3cnnn3)cc2)cc1	none (no result: Cycloheximide cs, Shiga inhibitor, NS1 function inh)
O=C(N/N=C/c1ccc(N2CCOCC2)cc1)c1ccccn1	Cycloheximide cs 27, Shiga inhibitor 51
COc1cc(C(=O)NC(CCSC)C(=O)OCC(=O)C(C)(C)C)cc(OC)c1OC (stereo unspecified)	Shiga inhibitor 52.7 (no result: NS1 function inh)
C/C(=N\OCC(=O)Nn1c(=O)[nH]c2ccccc2c1=O)c1ccccc1	Pf growth 96h inconclusive
O=C(C1CCN(S(=O)(=O)c2cccs2)CC1)N1CCCCC1	Cycloheximide cs 35, Shiga inhibitor 37
O=C(NCC(c1ccco1)N1CCCC1)c1cccc(S(=O)(=O)Nc2ccc(Br)cc2)c1 (stereo unspecified)	Pf growth 96h inconclusive, Pf growth 48h inconclusive
COc1ccc(NS(=O)(=O)c2cccc(C(=O)NCC(c3ccco3)N3CCCC3)c2)cc1 (stereo unspecified)	Pf growth 96h 14.7µM, Pf growth 48h inconclusive (no result: Cycloheximide cs, Shiga inhibitor, NS1 function inh)
CCn1ncc(Cl)c1C(=O)Nc1ccc2c(c1)CCC2	Cycloheximide cs 37, Shiga inhibitor 134
Cc1cccc(/C=N\NC(=O)c2csnn2)c1	Cycloheximide cs 74, Shiga inhibitor 88
CN1c2ccsc2C(O)=C(C(=S)Nc2ccc(F)c(Cl)c2)S1(=O)=O	Pf growth 96h inconclusive, Cycloheximide cs 15.4 (no result: Pf growth 48h)
C[C@@H]1CCCCCCCCC(=O)OCCN(C(=O)OC(C)(C)C)[C@H](C)CCCCCCCCC(=O)OCCN(C(=O)OC(C)(C)C)[C@H](C)CCCCCCCCC(=O)OCCN(C(=O)OC(C)(C)C)[C@H](C)CCCCCCCCC(=O)OCCN1C(=O)OC(C)(C)C	none (no result: Pf growth 96h, Cycloheximide cs, Shiga inhibitor, Pf growth 48h, NS1 function inh)
O=C1CCN(Cc2ccc(Br)cc2)CCN1[C@H](CO)Cc1ccccc1	none
Cc1ccc(C(C(=O)NCc2ccco2)N(Cc2ccco2)C(=O)CNC(=O)c2ccco2)cc1 (stereo unspecified)	Pf growth 96h 6.6µM
COC(=O)Nc1nnc(/C=C/c2ccc(OC)cc2)s1	Cycloheximide cs 58, Shiga inhibitor 96
CCCCC(=O)Nc1ccc(NC(=O)C(C)C)cn1	Cycloheximide cs 26, Shiga inhibitor 73 (no result: Pf growth 96h)
O=C(NCC(=O)N1CCN(Cc2ccccc2)CC1)c1ccc(Br)o1	Cycloheximide cs 14, SARS PLpro yeast inconclusive
COc1ccc(C(=O)NCC(=O)N/N=C/c2ccco2)cc1OC	none
Cc1ccc(C(=O)NCCc2ccccc2)cc1	none
COc1ccccc1OCc1nnc(SCC(=O)Nc2nnc(C3CC3)s2)n1C	none
O=C(NCCOC(=O)c1c(F)cccc1Cl)c1c(F)cccc1Cl	Pf growth 96h inconclusive, Pf growth 48h inconclusive
Nc1c(C(=O)CSc2ncccn2)c(=O)[nH]c(=O)n1C1CC1	none (no result: Cycloheximide cs, Shiga inhibitor, NS1 function inh)
Cc1cc(N2CCOCC2)n2nc(C(F)(F)F)c(-c3ccccc3)c2n1	none
COc1ccc(-n2nc(C(=O)NCC(=O)N3CCN(Cc4ccccc4)CC3)c3ccccc3c2=O)cc1OC	Pf growth 96h 1µM, Pf growth 48h inconclusive
COC(=O)CSc1ccc(S(=O)(=O)N2CCCCCC2)cc1[N+](=O)[O-]	none (no result: NS1 function inh)
CCOC(=O)c1ccc(N2CCN(C(=O)c3ccccc3)CC2)c(NC(=O)c2ccco2)c1	Pf growth 48h inconclusive
O=C(Nc1oc2ccc(Cl)cc2c(=O)c1-c1ccc(F)cc1)c1ccco1	none
Cn1cc(C(=O)Nc2ccc(F)c(Cl)c2)cn1	none
O=[N+]([O-])c1ccc(Cl)c(NC2=NCCCCC2)c1	Pf growth 96h 9.28µM, Pf growth 48h inconclusive
CN(C)c1ccc(/C=N/NC(=O)c2ccccn2)cc1	Cycloheximide cs 23
CCC(=O)N1CCN(c2ccc(NC(=O)c3ccco3)cc2Cl)CC1	Cycloheximide cs 15, Pf growth 48h inconclusive
Cc1ccc(S(=O)(=O)N2CCN(c3nc(-c4ccc(F)cc4)nc4cc(Cl)ccc34)CC2)cc1	none (no result: Pf growth 96h, Pf growth 48h, SARS PLpro yeast, NS1 function inh)
COc1cccc(NC(C)C(=O)Nc2cc([N+](=O)[O-])ccc2Cl)c1 (stereo unspecified)	Pf growth 96h 14.7µM (no result: NS1 function inh)
CN(C)c1ccc(/C=N/NC(=O)c2cnc3ccccc3c2)cc1	Pf growth 96h inconclusive, Pf growth 48h inconclusive
COc1cccc(C(=O)N/N=c2\sc3ccccc3n2C)c1	Cycloheximide cs 15
Cc1sc(NC(=O)c2ccccc2F)c(CN2CCCCC2C)c1C (stereo unspecified)	Cycloheximide cs 71, Shiga inhibitor 61
Fc1ccccc1/C=N/Nc1ncnc2nc[nH]c12	Cycloheximide cs 49, Shiga inhibitor 139
c1ccc(COc2ccccc2CNc2nn[nH]n2)cc1	Pf growth 96h inconclusive
CCSc1cc(N2CC(C)OC(C)C2)nc(-c2ccccc2Cl)n1 (stereo unspecified)	Pf growth 48h 2.08µM, NS1 function inh inconclusive (no result: Pf growth 96h)
Cc1cc(N2CCCCC2)n2nc(C)c(-c3ccccc3)c2n1	Pf growth 96h inconclusive, Pf growth 48h inconclusive
COc1ccc(NC(=O)c2ccccc2-c2ccccc2C(=O)O)cc1	none (no result: Pf growth 48h)
CCC(C(=O)Nc1ccncc1)c1ccccc1 (stereo unspecified)	Pf growth 48h 4.65µM
CCCCOc1ccc(C(=O)N/C(=C/C=C/c2ccccc2)C(=O)NC)cc1	Cycloheximide cs 10
CCCCn1c(N)c(N(CC(C)C)C(=O)c2ccc(S(=O)(=O)N(CC)c3ccccc3)cc2)c(=O)[nH]c1=O	Pf growth 96h inconclusive, Pf growth 48h 12µM (no result: Cycloheximide cs, Shiga inhibitor, NS1 function inh)
CCN(CC)c1ccc2c(c1)C(=O)N(C)C2=O	Cycloheximide cs 33, Shiga inhibitor 72
CCOc1ccccc1C(=O)Nc1nnc(Cc2ccc(OC)c(OC)c2)s1	none (no result: Shiga inhibitor)
CSc1ncc(Cl)c(C(=O)Nc2nnc(SC/C=C/c3ccccc3)s2)n1	NS1 function inh inconclusive (no result: Pf growth 96h)
CCOC(=O)C1CCN(C(=O)C(=O)c2cn(CC(=O)N3CCCCCC3)c3ccccc23)CC1	Pf growth 96h 10µM, Pf growth 48h 12µM
O=C(CSc1nc(-c2ccccc2)nn1C(=O)c1ccccc1)Nc1cccc([N+](=O)[O-])c1	none
